# Source: PubChem BioAssay AID651994 (Sanford-Burnham Center for Chemical Genomics, 2013)
# About 790 (32%) of roughly 2,500 compounds were called active. These entries were drawn from the full list. Unmarked numbers belong to inactive results.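 How the source made its calls: active means mean cytotoxicity at 5 µM above about 25% (limit read from the data); inactive means the rest.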
# Test: cell viability loss, Sufu-null reporter line – ATP luminescence, single concentration, cytotoxicity control for Gli-SUFU antagonist project, confirmation (AID 651994);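 further: cells exposed to compound overnight for roughly 16 to 18 hours; plate controls were DMSO wells with cells for no effect and medium without cells for full effect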
# Settings: Sufu-KO-LIGHT cells cytotoxicity, at 5 µM, hits give high values
row,Structure (SMILES),cytotoxicity
1,COc1ccc(NC(=O)[C@H](NC(=O)[C@@H]2Cc3ccccc3CN2)c2ccccc2)cc1,6.92%
2,CC1(C)CC2CC(C)(CN2c2ncnc3ccc(Br)cc23)C1 (stereo not drawn),38.5% (active)
3,CCc1c(C)[nH]c(=S)c(C#N)c1C,9%
4,Cc1ccc(C)c(S(=O)(=O)N2CCN(c3ncnc4sccc34)CC2)c1,69.2% (active)
5,CCCCNc1nc2c(c(=O)n(C)c(=O)n2C)n1Cc1cccc(OC)c1,44.5% (active)
6,c1ccc(-n2nnnc2N2CCOCC2)cc1,10.1%
7,CN(NC(=O)c1ccccc1F)c1nc(C(F)(F)F)nc2ccccc12,56.2% (active)
8,CCN1/C(=C/C(=S)Nc2ccccc2)Sc2ccccc21,-1.08%
9,COC(=O)Cc1[nH]n(-c2nc3ccccc3s2)c(=O)c1C(C)=Nc1ccc(OC)cc1,15.6%
10,COc1ccccc1C1C2=C(COC2=O)Nc2cc3c(cc21)OCO3 (stereo not drawn),50.9% (active)
11,O=C(O)CCCn1cc(NC(=O)COc2cccc(Cl)c2)cn1,11.7%
12,CC(=O)Nc1ccc(NC(=O)c2ccc3c(c2)C(=O)N(c2ccccc2C)C3=O)cc1,24.5%
13,CC(C)(CNC(=O)c1ccc(Cl)c(S(=O)(=O)N2CCc3ccccc3C2)c1)N1CCOCC1,17.5%
14,CCC1CCCCN1CCCNC(=O)Cn1nc(-c2ccccc2)ccc1=O (stereo not drawn),20.3%
15,CNc1nnc(-c2ccco2)s1,-0.36%
16,O=C1/C(=C\c2cccnc2)CN(Cc2ccccc2)C/C1=C\c1cccnc1,10.1%
17,CCOC(=O)c1ccc(NC(=O)Cn2cnc3cc(C)c(C)cc32)cc1,24.9%
18,CCNC(=S)N(CCN(CC)CC)Cc1cc2cc3c(cc2[nH]c1=O)OCO3,6.68%
19,Cc1cc(C(=O)CSc2nc(N)cc(=O)[nH]2)c(C)n1-c1cccc(F)c1,34.2% (active)
20,CCOC(=O)c1cnc(-n2nc(C)cc2C)nc1NNc1cc(C)nc(-c2ccccc2)n1,24%
21,CC(C)Oc1ccc(CN2CCC(n3nccc3NC(=O)c3cccnc3)CC2)cc1,4.98%
22,CC(C)OCC(O)CN1CCN(C(c2ccccc2)c2ccccc2)CC1 (stereo not drawn),16.3%
23,N#Cc1ccc(C(=O)Nc2nc(-c3cccs3)c(C(=O)C(F)(F)F)s2)cc1,32.7% (active)
24,COc1ccc2c(C)cc3nnnn3c2c1,27% (active)

row,Structure (SMILES),cytotoxicity
1,COc1ccccc1CNC(=O)C1CCN(c2nc3ccccc3o2)CC1,17.9%
2,Cc1ccccc1C(=O)NC(=S)Nc1ccc(N2CCN(C(=O)c3ccccc3)CC2)cc1,32.2% (active)
3,Cc1onc(-c2ccccc2)c1C(=O)Nc1ccccc1C#N,7.65%
4,Cc1ccc(C(=O)C[n+]2cc(-c3ccccc3)n3c2CCCCC3)cc1,38.4% (active)
5,O=C(Cn1cc(C(=O)C2CC2)c2ccccc21)Nc1ccccc1Cl,16.3%
6,COc1ccc(OC)c(/C=N/NC(=O)c2ccc[n+](CC(=O)c3ccccc3)c2)c1,26.3% (active)
7,O=C(Nc1cc2c3c(c1)C1CCCC1CN3CC1CCCC21)c1ccc([N+](=O)[O-])cc1 (stereo not drawn),29.3% (active)
8,CCOc1ccc(-n2c(O)c(/C=N/Nc3nc(C)cc(C)n3)c3ccccc3c2=O)cc1,17.6%
9,c1c2c(cc3sc(N4CCCCC4)nc13)OCCO2,51.8% (active)
10,O=C(Nc1nc2ccc([N+](=O)[O-])cc2s1)c1ccc(S(=O)(=O)N2CCCc3ccccc32)cc1,23.2%
11,Cc1ccc(S(=O)(=O)NC(C)C(=O)Nc2ccccc2C(=O)N2CCCC2)cc1 (stereo not drawn),12.8%
12,CCN(CC(=O)Nc1cc(Cl)ccc1C)C(=O)CSCc1ccc(C)cc1,6.16%
13,CCCCC(=O)NC(c1ccc(OC)c(OC)c1)c1ccc2cccnc2c1O (stereo not drawn),19.2%
14,CCn1c(SCc2ccccc2)nc2cc(OC)c(OC)cc2c1=O,23.5%
15,Cc1cccc2nc(CSc3nc4[nH]ncc4c(=O)n3-c3cccc(Cl)c3)cc(=O)n12,20.1%
16,CC(=O)N1CCCc2cc(S(=O)(=O)N3CCCC(C(=O)N4CCN(c5cccc(Cl)c5)CC4)C3)ccc21 (stereo not drawn),24.2%
17,O=C(CN1C(=O)c2ccccc2S1(=O)=O)N1CCc2ccccc21,36.9% (active)
18,CCN(CC)CCNC(=O)c1ccc(NC(=O)c2cc(-c3ccncc3)nc3ccccc23)cc1,16.3%
19,CN(C)C(CNC(=O)Cc1ccc([N+](=O)[O-])cc1)c1ccccc1 (stereo not drawn),15.4%
20,C=CCOC(=O)C1=C[C@@H](c2ccc3c(c2)OCO3)C[C@@H](OCCCCO)O1,2.89%
21,COc1ccccc1/C=C/CN1CCC(CO)(Cc2ccccc2)CC1,-4.47%
22,NS(=O)(=O)c1ccc(CCNC(=O)CCCn2c(SCC(=O)N3CCCC3)nc3ccsc3c2=O)cc1,-12.7%
23,CCOC(=O)c1cnc(Nc2nc3ccccc3o2)nc1CSC(=S)N1CCCCC1,20.4%
24,O=C(O)c1ccc(N/N=C/c2ccc3ncccc3c2)cc1,22.3%

row,Structure (SMILES),cytotoxicity
1,CCCc1nc(N)nc2c1C(=O)CC(C)(C)C2,5.9%
2,Cc1ccc(S(=O)(=O)N2C[C@@H]3CCCC[C@@H]3[C@@H](C)[C@H]2c2cn(Cc3ccccc3)c3ccc(F)cc23)cc1,7.61%
3,CSc1ncccc1C(=O)Nc1nc2ccc(F)cc2s1,28.1% (active)
4,COc1cccc2cc(C(N)=O)/c(=N\NC(=O)c3ccccc3)oc12,19.1%
5,COc1ccc(C(=O)NCc2nnc(SCCOc3ccccc3)n2C)cc1,10.2%
6,O=C(NCCOCc1ccc(Cl)cc1)c1ncn[nH]1,18.8%
7,CN(C)c1cc[n+](Cc2ccccc2)cc1,33.3% (active)
8,Cc1ccc(-c2nc3c(cnn3-c3ccccc3)c(=O)o2)cc1,8.43%
9,CCc1ccc(C2C(C#N)=C(N)N(N3CCOCC3)C3=C2C(=O)CC(C)(C)C3)s1 (stereo not drawn),25.2% (active)
10,CCc1c(C)nc2cc(C)[nH]n2c1=O,10.3%
11,Brc1c(CSc2nncc3ccccc23)nc2ccccn12,-3.37%
12,C/C(=N\NC(=O)Cc1ccc(Cl)cc1)c1ccccn1,38.9% (active)
13,Cc1cc([N+](=O)[O-])c(-c2ccc(/C=N/n3cnnc3)o2)cc1Cl,3.83%
14,CCN(CCO)C(=S)Nc1cc(C(=O)OC)ccc1C(=O)OC,18.2%
15,C=CCOc1nc2c(c(=O)n(C)c(=O)n2C)n1Cc1ccc(Cl)cc1Cl,26.7% (active)
16,Cc1ccc(S(=O)(=O)N(Cc2cc3ccccc3[nH]c2=O)CC2CCCO2)cc1 (stereo not drawn),5.2%
17,Nc1ccc(C(=O)N2CCN(S(=O)(=O)c3ccc(Cl)cc3)CC2)cc1[N+](=O)[O-],14.4%
18,CC(=O)OCCC(C)C,-7.84%
19,Cc1ccc(O)c(NC(=O)COc2cc(C)ccc2C)c1,-3.46%
20,Cc1cc(NC(=O)c2cccc(N3C(=O)CCC3=O)c2)no1,8.93%
21,CCCC1=Nc2cc(C(=O)NCc3ccco3)ccc2Sc2ccccc21,53.8% (active)
22,CC(C)Oc1ccc(/C=N/NC(=O)c2nnn(-c3nonc3N)c2CN(C)C2CCCCC2)cc1,9.64%
23,CCC(Cc1ccccc1)NC(=O)C1CCCCC1 (stereo not drawn),9.02%
24,CCCOc1ccccc1C1CC(=O)Nc2cc3c(cc21)OCO3 (stereo not drawn),48.1% (active)

row,Structure (SMILES),cytotoxicity
1,COc1cc(C(=O)OC(C)C(=O)NCC2CCCCC2)cc(NC(=O)c2ccco2)c1OC (stereo not drawn),-2.91%
2,CCCOc1ccc(Cc2c(Cl)nc(SC)nc2NC)cc1,31.8% (active)
3,CC1CC2=C(CC1/C=N/NC(N)=S)C(C)(C)CCC2 (stereo not drawn),11.9%
4,Cc1nn(C)c(Cl)c1CN1CCC(n2nccc2NC(=O)C2CCCC2)CC1,16.4%
5,Cc1ccc(NC(=O)CN(C)CC(=O)Nc2cccc(F)c2)cc1[N+](=O)[O-],29% (active)
6,COc1ccc(OC)c(Cc2cnc3nc(N)nc(N)c3c2C)c1,15.7%
7,O=[N+]([O-])c1ccc(N2CCN(CC(O)COc3ccccc3)CC2)cc1 (stereo not drawn),30.6% (active)
8,C=CCC1(CC=C)CCCN1C(=O)c1cc(COc2ccc(-n3cncn3)cc2)on1,36.4% (active)
9,Cc1cc2[nH]ncc2cc1NC(=S)NC(=O)c1ccccc1,2.37%
10,CC[n+]1c(C)n(-c2ccccc2)c2ccc(NC(C)=O)cc21,29% (active)
11,CN(c1ccc2nc3ccccc3c(=O)n2n1)C1CCCCC1,84.2% (active)
12,CN(C)CCSc1nc(N)c2c3c(sc2n1)COC(C)(C)C3,9.54%
13,C=CCNC(=S)/N=c1/ccccn1Cc1ccccc1,22.1%
14,CNc1ccc(SC#N)cc1,3.32%
15,COc1ccc(Cc2nnc(N/N=C/c3ccccc3O)[nH]c2=O)cc1OC,43.8% (active)
16,Cc1ccsc1C(=O)OCC(=O)c1cc(C)n(CC2CCCO2)c1C (stereo not drawn),26.6% (active)
17,Cc1cccc(NS(=O)(=O)c2ccc(-c3cnc(C4CC4)o3)cc2)c1,54.4% (active)
18,Cc1ccc(Nc2nc(N3CCOCC3)nc(N3CCOCC3)n2)cc1Cl,40.8% (active)
19,COc1ccc(/C=N/N=C2/C(=O)Nc3ccccc32)cc1O,-0.38%
20,CC1(C)Cc2ccccc2/C(=C/C(=O)c2ccccc2)N1,4.12%
21,COc1ccccc1CCNC(=O)C(=O)NCCC1CCCCN1S(=O)(=O)c1cccs1 (stereo not drawn),20.7%
